JMJD2E inh = qHTS Assay for Inhibitors of Human Jumonji Domain Containing 2E (JMJD2E) | Lysine-specific demethylase 4E (Homo sapiens), B2RXH2 | JMJD2E catalytic domain, FDH-coupled NADH fluorescence (FDH is formaldehyde dehydrogenase) | Potency, µM (top dose mostly 57.1 µM), for the others: at the highest dose activity change, negative = inhibition, actives largely listed as inhibitors | 1.6% of 230,000 active; active = well fitted inhibition curve with a large enough effect, not every such curve was filed as active; inconclusive = small, poorly fitted or top-dose-only effect, or another doubt; inactive = no such curve, though single readings can be large or run the other way;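 note: potency is the fitted concentration of half-maximal effect; 0% = wells with enzyme and -100% = buffer wells without enzyme; nearly all actives have a fitted effect of over 50% in size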
Target sequence (B2RXH2 1-337 limits assumed): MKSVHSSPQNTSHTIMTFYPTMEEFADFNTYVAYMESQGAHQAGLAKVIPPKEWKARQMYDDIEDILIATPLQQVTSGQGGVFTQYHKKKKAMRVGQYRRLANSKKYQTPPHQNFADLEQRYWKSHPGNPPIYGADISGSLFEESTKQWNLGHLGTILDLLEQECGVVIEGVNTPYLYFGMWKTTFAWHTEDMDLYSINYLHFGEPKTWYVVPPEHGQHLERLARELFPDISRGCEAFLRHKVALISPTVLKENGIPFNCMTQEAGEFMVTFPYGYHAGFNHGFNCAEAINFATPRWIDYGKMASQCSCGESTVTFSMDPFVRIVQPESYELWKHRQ
Tau ThT inhib = qHTS for Inhibitors of Tau Fibril Formation, Thioflavin T Binding; recombinant tau K18 P301L, heparin-induced fibrillization, ThT fluorescence; AID 1460, 2008; 2.1% of 270,000 active; Microtubule-associated protein tau (Homo sapiens), P10636; Potency, µM (titrated, usually from 57.4 µM), inactives show top-dose activity, negative = inhibition, usual class: inhibitors; note: potency is the fitted concentration of half-maximal effect; nearly all actives have a fitted effect of over 55% in size
Target sequence (P10636 561-689 P618L limits assumed): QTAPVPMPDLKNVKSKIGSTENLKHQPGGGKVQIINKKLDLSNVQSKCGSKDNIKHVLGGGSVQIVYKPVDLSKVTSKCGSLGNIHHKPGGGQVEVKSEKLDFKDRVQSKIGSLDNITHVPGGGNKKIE
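Using a mix of unlabeled (15 uM) and Alexa 594-labeled (0.24 uM) tau K18 P301L, heparin-triggered fibrillization over 6 hr at 37 C was scored by ThT fluorescence.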
FBPA coupling cs = qHTS Assay for Inhibitors of Fructose-1,6-bisphosphate Aldolase from Giardia Lamblia: Coupling assay counterscreen | coupling enzyme system counterscreen, AmpLite Red fluorescence | activity change, negative = inhibition, % at 58.2 µM, hits read low | 0.67% of 290,000 active | AID 2472, 2010; in the data active = activity change below about -30%
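Final compound at 57.5 uM, incubated 10 min at RT with coupling enzyme reagent (glyceraldehyde-3-phosphate), then 20 min with substrate and AmpLite Red detection. Fluorescence read at 525/598 nm; tests interference with the coupling assay, not aldolase inhibition.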
Tau fluor cs = Counterscreen qHTS for Inhibitors of Tau Fibril Formation, Fluorescence Polarization | tau K18 P301L Alexa594 fluorescence, heparin fibrillization | Potency, µM (series often up to 57.7 µM), inactives show at the top dose activity change, negative = decrease | 0.93% of 280,000 active; note: potency is the fitted concentration of half-maximal effect; nearly all actives have a fitted effect of over 55% in size
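Human tau K18 P301L (15 uM unlabeled, 0.24 uM Alexa 594-labeled) in 100 mM sodium acetate pH 7 with 20 uM heparin, 6 hr at 37 C. ThT 30 uM added, 1 hr ambient; Alexa 594 FP and total fluorescence read at 555/632 nm.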
Tau fibril FP = qHTS for Inhibitors of Tau Fibril Formation, Fluorescence Polarization. Microtubule-associated protein tau (Homo sapiens), P10636. K18 P301L tau heparin fibrillization, Alexa594 FP, 6 h. Potency, µM (titrated, usually from 57.7 µM), for inactives: at the top dose activity, negative = inhibition, usual class: inhibitors. 0.39% of 280,000 active; note: potency is the fitted concentration of half-maximal effect; nearly all actives have a fitted effect of over 55% in size
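Compound effects on tau fibrillization are measured by Alexa 594 fluorescence polarization (ex 555, em 632 nm). K18 P301L tau is used at 15 uM with 0.24 uM labeled tracer, and 20 uM heparin induces aggregation over 6 hr at 37 C.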
Numbers without * were called inactive; ? = inconclusive; · = no result given; [ ] = dose if it differs, or a comment. This is a sample that favours compounds with a hit; in the whole collection about 3% have one here. Unless noted, calls come from the whole dose curve; as a rule, active = well fitted curve in the direction sought with a large enough effect; inconclusive = small, poorly fitted or top-dose-only effect, or another doubt; inactive = no such curve, though single readings can be large; an effect the other way counts as inactive or inconclusive. Unless noted, % is set by controls: 0 for no effect and ±100 for the full control effect.

SMILES	JMJD2E inh	Tau ThT inhib	FBPA coupling cs	Tau fluor cs	Tau fibril FP
COc1ccccc1-c1c(-c2ccc(O)cc2O)n[nH]c1C(F)(F)F	-30%	-6%	4	8.9µM*[quencher]	1%
COc1cc2c(C#N)c(N3CCCC3)nc(N)c2c(N)n1	?	?	-31*	?	11%
Cc1nc(N=Nc2ccc(C(=O)O)cc2)c(COP(=O)(O)O)c(C=O)c1O	28µM*	?	·	-20%	-14%
CC(C)C1=C2OC(N)=C(C#N)C(C#N)=C2C(C)CC1 (configuration not stated)	2%	7%	-39*	-1%	-3%
O=C(/C=C/c1ccccc1)c1ccccc1	-2%	?	6	6%	16%
Cc1ccccc1-c1nc(Nc2ccncc2)c2ccccc2n1	·	·	4	·	·
Cc1nc2ccccc2c(=O)n1/N=C/c1ccc2ccccc2c1O	?	?	-32*	?	-2%
FC(F)(F)c1ccc(N2CCOCC2)c(NC2=NCCCCC2)c1	-10%	-10%	-5	-8%	-9%
COc1ccc(CCNC(=O)Cn2c(=O)c3cccn3c3ccccc32)cc1OC	·	-6%	·	?	14µM*
COc1ccc(OC)c(Nc2nc(NCCC(C)C)nc(N)c2[N+](=O)[O-])c1	-6%	25µM*	-1	20µM*[quencher]	-9%
COC(=O)NC(c1cccc(C)c1)[C@@]1(C(=O)OC)CCCC1=O (some centres not stated)	·	-8%[11.5 µM]	-1	-4%[11.6 µM]	-1%[11.6 µM]
CC1(C)CC(=O)C(C=Nc2ccc(C(=O)c3ccccc3)cc2N=CC2=C(O)CC(C)(C)CC2=O)=C(O)C1	20µM*	?	-3	-6%	-3%
CCOC(=O)c1cccc(NS(=O)(=O)c2cc(-c3cnc(C4CC4)o3)ccc2C)c1	·	5%	·	-25%	10%
Cc1cccc(C)c1NC(=O)CSc1nnc(-c2ccco2)c(-c2ccco2)n1	?	25µM*	4	?	?
O=[N+]([O-])c1ccc(-c2csc(N/N=C/c3cccnc3)n2)cc1	-3%	2.2µM*	5	?	4%
COc1ccc(OC)c(NC(=S)N(CCc2c(C)[nH]c3ccc(C)cc23)Cc2cccs2)c1	10%	-15%	-4	8.9µM*[quencher]	13%
CC(=O)C1=C(c2ccccc2)N(C(C)=O)n2c(C)nnc2S1	-2%	11µM*	2	-17%	?
COc1cc2c(cc1OC)C1(C)N(CC2)C(C(C)=O)=NN1c1ccc(Cl)cc1 (configuration not stated)	?	10µM*	-7	?	16%
O=Cc1sc(=O)n(Cc2cccc(C(=O)O)c2)c1Cl	9%	13µM*	14	-9%	10µM*
CCOC(=O)c1ccc(NC2=CC(=O)C(=O)c3ccccc32)cc1	?	13µM*	·	?	-10%
CCOc1ccc2noc3c2c1C(=O)c1ccccc1-3	?	?	-45*	?	?
O=C(Nc1ccccc1)N(O)c1ccc(Cl)cc1	-4%	25µM*	0	-20%	?
CNc1nc(N/N=C/c2cc3c(cc2[N+](=O)[O-])OCO3)nc(Nc2ccccc2)n1	2%	7.1µM*	1	-30%	7%
CCOC(=O)CC1=C(C(=O)OCC)C(c2ccc(C)o2)C(C#N)=C(N)O1 (configuration not stated)	-7%	-1%	1	12%	8%
CCCN1CCC(=O)N(C(CSc2ccc(Br)cc2)CC(C)C)CC1 (configuration not stated)	·	·	2	·	·
SMILES	JMJD2E inh	Tau ThT inhib	FBPA coupling cs	Tau fluor cs	Tau fibril FP
CCS(=O)(=O)c1ncc(Cl)c(C(=O)Nc2c(C(=O)Nc3cccc(C)c3)oc3ccccc23)n1	·	4µM*	·	?	-11%
CCOC(=O)/C=C1/N(C)c2ccccc2C1(C)C	-1%	·	0	15%	4%
CC(C)Cn1c(=O)c2sccc2n2c(CCCC(=O)Nc3ccc(Cl)cc3)nnc12	·	2%	·	-23%	-3%
COc1ccc(NC(=O)Cn2nnc(C(=O)NCc3ccccc3Cl)c2N)cc1Cl	·	1%	·	-5%	-13%
CCOC(=O)c1cnc(-c2cccc(OC)c2)[nH]c1=O	?	-4%	-33*	2%	9%
Cc1ccn2c(Nc3ccc4c(c3)OCCO4)c(-c3ccc(Cl)s3)nc2c1	·	?	·	7.1µM*[quencher]	?
CCOC(=O)c1nn(-c2ccc(C)c(C)c2)cc1O	-8%	-16%	-3	-20%	1%
O=[N+]([O-])c1ccc(N/N=C/c2c[nH]c3ccccc23)c(S(=O)(=O)Nc2ccc(Cl)cc2)c1	11%	3.2µM*	0	3.2µM*[quencher]	-11%
Cc1ccc(N/N=C/c2c(C)c(C#N)c(=O)n(C)c2O)cc1C	-11%	10%	-58*	2%	9%
Oc1ccccc1N=Cc1sc2ccccc2c1Cl	22µM*	?	-4	-22%	-8%
CCOc1ccccc1/C=N/NC(=O)CSc1n[nH]c(=O)[nH]c1=O	-9%	3%	1	5%	7%
Cc1ccccc1N1C(=O)C(Cl)=C(N2CCN(c3ccccc3)CC2)C1=O	-18%	16µM*	-1	?	?
CCOC(=O)C1CCN(C(=O)c2ccc3c(c2)N=C(CC)c2cc(C)ccc2S3)CC1	·	?	·	-13%	5%
O=C(NCc1nc2ccccc2[nH]1)c1ccc(S(=O)(=O)N2CCOCC2)cc1	?	-2%	-1	1%	0%
C[C@H]1Cc2c(-c3ccccc3)nc3c(c2CO1)CN(C(=O)NCCc1c[nH]c2ccccc12)CC3	13%[11.4 µM]	2%[11.5 µM]	3	-3%[11.6 µM]	3%[11.6 µM]
Cn1cccc1-c1nc2ccc(NC(=O)c3cccs3)cc2[nH]1	-11%	11µM*	-3	?	6%
COCCn1nnnc1C(C(C)C)N(Cc1ccccc1)Cc1cc2cc(OC)ccc2[nH]c1=O (configuration not stated)	?	?	-3	-29%	-6%
Cc1ccc(O)c(C(=O)/C=C/c2ccc3c(c2)OCCO3)c1	-3%	16µM*	2	-9%	20%
O=C1CN(/N=C/c2ccc(-c3ccc([N+](=O)[O-])cc3)o2)C(=O)N1	·	10µM*	·	-12%	-11%
O=C(O)c1ccc(N/N=C/c2cccc3cccnc23)cc1	?	·	2	-17%	7%
CCOc1cc(/C=C(\C#N)C(N)=O)cc(CSc2ccccc2)c1O	·	·	-10	·	·
C=CC1=C(C)/C(=C/c2[nH]c(Cc3[nH]c(/C=C4\NC(=O)C(C)=C4C=C)c(C)c3CCC(=O)O)c(CCC(=O)O)c2C)NC1=O	?	10µM*	-16	?	?

Assay outcomes (PubChem BioAssay)
